Pf_Dd2_growth: P. falciparum Dd2 growth inhibition. SYBR Green, 72 h; stronger effect = lower value. activity change, % at 10 µM. hit rate 2.3% among 94,000; in the data active = activity change below about -80%; inconclusive = no clear call, values can overlap the other calls
C_diff_growth: blocks growth of Clostridium difficile; hit rate 0.25% among 86,000; AID 1259249; growth activity, negative = inhibition, % at 16 µg/mL (by protocol); Clostridium difficile clinical isolate growth, OD600, 24 h; stronger effect = lower value;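 active = mean growth activity at or below -80% and every replicate also at or below -80%; inconclusive = mean at or below -80% but some replicate above -80%; inactive = mean growth activity above -80%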;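 also: 0% = DMSO wells and -100% = levofloxacin 16 µg/mL wells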
T_cruzi_growth-1: T. cruzi proliferation inhibition. T. cruzi beta-gal in NIH3T3, GalScreen luminescence, 90 h. inhibition, % at 8.34 µM. hit rate 5.9% among 77,000. AID 624255;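 active = mean inhibition above about 93%, with at least 55% of replicates each passing it, limit read from the data, passing the limit was not always enough; inconclusive = only one of those two conditions holds; inactive = neither condition holds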
T_cruzi_growth-2: blocks T. cruzi growth in NIH3T3 host cells; shares compounds with T_cruzi_growth-1; T. cruzi beta-gal in NIH3T3, GalScreen luminescence, 90 h; inhibition, % at 8.35 µM; hit rate 72% among 5,600; AID 651739;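 active = mean replicate inhibition above about 95% and at least 55% of replicates individually reaching it, limit read from the data; inconclusive = only one of the two criteria is met; inactive = neither criterion is met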
T_cruzi_growth-3: inhibitors of T. cruzi proliferation. shares compounds with T_cruzi_growth-1. T. cruzi beta-gal in NIH3T3, GalScreen luminescence, 90 h. inhibition, % at 2.09 µM. hit rate 21% among 5,600;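 active = mean inhibition above about 95%, with at least 55% of replicates also reaching it, limit read from the data; inconclusive = meets just one of the two conditions; inactive = meets neither condition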;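 also: plate controls were neutral control median for no effect and positive control median for full effect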
3T3_cytotox: kills mouse NIH/3T3 fibroblasts; shares compounds with T_cruzi_growth-1; NIH/3T3 viability, CellTiter-Glo ATP luminescence, 90 h; cytotoxicity (signal decrease), % at 8.35 µM; hit rate 14% among 5,600;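 active = mean signal decrease across replicates above about 35% based on untreated-well scatter, with enough replicates individually passing, limit read from the data; inconclusive = no rule stated though some were filed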;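 also: 0% = median of neutral control wells and 100% = median of positive control wells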
3T3_cytotox_2: kills mouse NIH/3T3 fibroblasts; shares compounds with T_cruzi_growth-1; NIH/3T3 viability, CellTiter-Glo ATP luminescence, 90 h; inhibition, % at 24.9 µM; hit rate 56% among 5,600;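 active = mean loss of cell viability signal at or above a set limit, and enough replicates individually reaching it; inconclusive = meets only the mean limit or only the replicate share; inactive = meets neither condition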;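 also: 0% = median of neutral control wells and 100% = median of positive control wells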
* = called active by the depositor; ? = inconclusive; nt = no result given. Hits are enriched below; roughly 6.7% of the tested compounds scored in any of these assays.

SMILES Pf_Dd2_growth C_diff_growth T_cruzi_growth-1 T_cruzi_growth-2 T_cruzi_growth-3 3T3_cytotox 3T3_cytotox_2
Cc1noc(C)c1NC(=O)N(C)C[C@@H]1OCc2cn(nn2)CCCC(=O)N([C@H](C)CO)C[C@@H]1C 1 -1 ? 16 -2 -3 -12
CS(=O)(=O)N1[C@@H](C#N)[C@@H](c2ccc(C#CC3CCCCC3)cc2)[C@@H]1CO 1 9 74 nt nt nt nt
C[C@H]1CN([C@@H](C)CO)C(=O)c2cccc(NC(=O)c3nc4ccccc4s3)c2O[C@@H]1CN(C)C(=O)Nc1cccc2ccccc12 -76 nt 14 nt nt nt nt
C[C@@H]1CN([C@@H](C)CO)C(=O)c2cc(C3=CCCCC3)cnc2O[C@H]1CN(C)C(=O)c1cccc(F)c1 -6 -7 57 nt nt nt nt
C[C@@H]1CN([C@H](C)CO)S(=O)(=O)c2ccc(C#Cc3ccc(F)cc3)cc2O[C@H]1CN(C)C(=O)c1ccccn1 -50 6 88 nt nt nt nt
CCC(=O)N1CCCCN2[C@H](CO)[C@H](c3ccc(C#Cc4ccccc4F)cc3)[C@@H]2C1 -13 -17 120* 99* 88 69* 58*
C[C@H](CO)N1C[C@H](C)[C@H](CN(C)S(=O)(=O)c2cccc(F)c2)Oc2ncc(-c3cccc(C(F)(F)F)c3)cc2C1=O -18 8 112 nt nt nt nt
CO[C@H]1CN(C)C(=O)c2ccc(NC(=O)c3ccc(F)cc3)cc2OC[C@H](C)N(C)C[C@@H]1C 19 -3 nt nt nt nt nt
C[C@H](CO)N1C[C@H](C)[C@H](CN(C)C(=O)Nc2ccc(F)cc2)OCCCC[C@H](C)Oc2ccc(NC(=O)Nc3ccccc3)cc2C1=O 15 0 123* 107* 50 6 1
Cc1ccc(S(=O)(=O)N(C)C[C@H]2Oc3cc(C#Cc4ccccc4)ccc3S(=O)(=O)N([C@@H](C)CO)C[C@H]2C)cc1 -30 0 nt nt nt nt nt
CNC[C@H]1Oc2cc(C#Cc3ccc(OC)cc3)ccc2S(=O)(=O)N([C@@H](C)CO)C[C@@H]1C -73 2 109* 103* 94 -4 105*
C[C@H](CO)N1C[C@H](C)[C@@H](CN(C)Cc2ccc(Oc3ccccc3)cc2)Oc2c(NS(=O)(=O)c3ccc(Cl)cc3)cccc2C1=O -48 12 102* ? 77 21 100*
C[C@@H]1CCCCO[C@H](CN(C)C(=O)Nc2cccc3ccccc23)[C@@H](C)CN([C@@H](C)CO)C(=O)c2cc(NC(=O)c3ccccc3)ccc2O1 -82* 4 ? 107* 84 26 36*
CC(C)CC#Cc1ccc2c(c1)O[C@H](CN(C)C(=O)c1ccccc1)[C@@H](C)CN([C@H](C)CO)S2(=O)=O -57 19 nt nt nt nt nt
C[C@@H]1CN([C@@H](C)CO)C(=O)c2cc(C#CC3CC3)cnc2O[C@H]1CN(C)C(=O)c1ccncc1 22 nt 43 nt nt nt nt
CO[C@H]1CN(C)C(=O)c2ccc(NC(C)=O)cc2OC[C@H](C)N(Cc2cncnc2)C[C@H]1C -6 nt -31 nt nt nt nt
CCC(=O)N1CCCCN2[C@@H](CO)[C@H](c3ccc(C#Cc4ccccc4)cc3)[C@@H]2C1 -10 -1 112* 105* 73 59* 105*
CO[C@H]1CN(C)C(=O)c2ccc(NC(=O)C3CC3)cc2OC[C@@H](C)N(C(=O)c2ccccn2)C[C@H]1C 19 nt 102* 53 17 9 0
C[C@@H]1CN([C@H](C)CO)C(=O)Cc2cc(NC(=O)CCCCCC(=O)Nc3ccccc3N)ccc2O[C@@H]1CN(C)Cc1ccc(C(F)(F)F)cc1 -40 8 59 nt nt nt nt
C[C@H]1CCCCO[C@H](CN(C)C(=O)Cc2ccccc2)[C@@H](C)CN([C@@H](C)CO)C(=O)c2cc(NC(=O)Nc3ccccc3)ccc2O1 -45 nt 99* 109* 52 28 8
C[C@H]1CN([C@@H](C)CO)C(=O)c2cccc(NC(=O)Nc3ccc(C(F)(F)F)cc3)c2O[C@H]1CN(C)Cc1ccc(Oc2ccccc2)cc1 2 81 93 nt nt nt nt
C/C=C/c1cnc2c(c1)C(=O)N([C@@H](C)CO)C[C@H](C)[C@@H](CN(C)C(=O)NC1CCCC1)O2 22 18 27 nt nt nt nt
Cc1ccc(S(=O)(=O)Nc2ccc3c(c2)C(=O)N([C@@H](C)CO)C[C@H](C)[C@H](CN(C)C(=O)NC(C)C)OCCCC[C@H](C)O3)cc1 -53 6 52 nt nt nt nt
CCCC#Cc1ccc2c(c1)O[C@H](CN(C)C(=O)c1ccncc1)[C@H](C)CN([C@@H](C)CO)S2(=O)=O -14 -2 84 nt nt nt nt
O=C(Nc1cc(F)ccc1F)N1CCCCN2[C@H](CO)[C@H](c3ccc(-c4ccncc4)cc3)[C@@H]2C1 12 4 76 nt nt nt nt
SMILES Pf_Dd2_growth C_diff_growth T_cruzi_growth-1 T_cruzi_growth-2 T_cruzi_growth-3 3T3_cytotox 3T3_cytotox_2
C[C@H]1CN([C@@H](C)CO)C(=O)c2cc(-c3cncnc3)cnc2O[C@H]1CN(C)C(=O)CN1CCOCC1 19 -8 nt nt nt nt nt
Cc1ccccc1-c1ccc([C@H]2[C@H]3CN(C(=O)Nc4cccc(F)c4)CCCCN3[C@H]2CO)cc1 -29 13 92 nt nt nt nt
O=C(Nc1ccccc1)N1CCCCN2[C@H](CO)[C@H](c3ccc(-c4ccccc4)cc3)[C@H]2C1 -35 20 103* 101* 64 56* 104*
C[C@@H]1CN([C@H](C)CO)C(=O)c2cccc(NC(=O)Nc3ccc(F)cc3)c2O[C@@H]1CN(C)Cc1ccc(-c2ccccc2)cc1 -34 67 ? 105* 75 32 71*
CO[C@H]1CN(C)C(=O)c2ccc(NC(=O)C3CC3)cc2OC[C@H](C)N(C(=O)c2cccnc2)C[C@@H]1C 29 nt 112* -186 22 -7 -17
C[C@@H]1CN([C@@H](C)CO)S(=O)(=O)c2ccc(C3=CCCCC3)cc2O[C@@H]1CN(C)Cc1ccncc1 -44 -8 102* 99* 92 ? 78*
COc1ccc(S(=O)(=O)N2CCCCN3[C@H](C2)[C@H](c2ccc(-c4cccnc4)cc2)[C@@H]3CO)cc1 30 -4 104* 87 16 13 22
Cc1ccccc1S(=O)(=O)N1CCCCN2[C@@H](CO)[C@@H](c3ccc(-c4cncnc4)cc3)[C@@H]2C1 -52 -1 72 nt nt nt nt
CN1C(=O)c2cc(NC(=O)c3cccc(F)c3)ccc2OC[C@H]2O[C@H](CC(=O)NCc3ccccc3Cl)CC[C@@H]21 -24 7 33 nt nt nt nt
C[C@H]1CN([C@@H](C)CO)S(=O)(=O)c2ccc(-c3ccccc3F)cc2O[C@H]1CN(C)C -11 4 64 nt nt nt nt
Cc1noc(C)c1NC(=O)Nc1ccc2c(c1)C(=O)N(C)[C@H]1CC[C@H](CC(=O)N[C@H]3CCN(Cc4ccccc4)C3)O[C@@H]1CO2 4 5 -15 nt nt nt nt
CC(C)NC(=O)Nc1ccc2c(c1)C(=O)N([C@H](C)CO)C[C@@H](C)[C@@H](CN(C)C(=O)NC1CCCCC1)OCCCC[C@@H](C)O2 -38 8 30 nt nt nt nt

Screening data: PubChem BioAssay, Broad Institute
